Screens: PubChem BioAssay, The Scripps Research Institute Molecular Screening Center
PLCb3 inh – inhibitors of human phospholipase C beta3; Q01970; Purified PLC-beta3, fluorogenic substrate, fluorescence; inhibition, % at 12.2 µM; 370,000 compounds, 0.18% hits; in the data active = inhibition above about 11%;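 note: 0% = median of compound wells on plate and 100% = full blocker control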
proKLK7 act – activators of human kallikrein-7 zymogen; P49862; purified proKLK7, EDANS-DABCYL substrate fluorescence; 100% is mature enzyme control, 0% vehicle; activation, % at 7 µM; 370,000 compounds, 0.9% hits;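 active = activation above the mean of all tested compounds plus 3 SD, computed per campaign excluding outliers beyond control limits, cut at about 13% in these data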
PLC-gamma1 inh – PLC-gamma1 (human) inhibition, primary screen; P19174; purified PLC-gamma1, fluorogenic substrate, fluorescence; inhibition, % at 12.2 µM; 370,000 compounds, 0.84% hits; AID 720700; in the data active = inhibition above about 9.5%
ADAM17 inh – inhibits human ADAM17; inhibition, % at 6.95 µM; 370,000 compounds, 0.83% hits; AID 720648; recombinant ADAM17, EDANS/DABCYL FRET peptide cleavage; P78536;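 active = inhibition above the mean of compounds lying between control limits plus 3 SD, set per campaign, cut at about 8.5% in these data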;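 note: 0% = DMSO-only wells as the low control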
Target sequence (P78536 215-824 limits assumed): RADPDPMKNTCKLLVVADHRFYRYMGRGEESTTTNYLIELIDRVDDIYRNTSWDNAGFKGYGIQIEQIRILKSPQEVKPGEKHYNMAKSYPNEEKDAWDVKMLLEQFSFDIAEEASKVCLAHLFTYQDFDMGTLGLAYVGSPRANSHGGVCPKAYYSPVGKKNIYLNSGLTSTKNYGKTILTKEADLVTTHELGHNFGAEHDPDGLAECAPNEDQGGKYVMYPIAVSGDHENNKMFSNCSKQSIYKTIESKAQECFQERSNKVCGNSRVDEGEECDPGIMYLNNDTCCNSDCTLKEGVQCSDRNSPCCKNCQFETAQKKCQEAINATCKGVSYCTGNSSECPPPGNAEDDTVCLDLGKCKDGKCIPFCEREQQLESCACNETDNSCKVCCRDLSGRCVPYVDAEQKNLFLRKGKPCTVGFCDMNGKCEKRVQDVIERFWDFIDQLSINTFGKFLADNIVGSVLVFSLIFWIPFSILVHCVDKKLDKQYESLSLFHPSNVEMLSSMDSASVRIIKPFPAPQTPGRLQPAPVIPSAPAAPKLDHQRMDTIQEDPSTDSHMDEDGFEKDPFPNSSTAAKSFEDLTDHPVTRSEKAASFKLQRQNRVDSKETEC
ADAM10 inh – inhibitors of human ADAM10; AID 720582; inhibition, % at 7 µM; recombinant ADAM10, EDANS/DABCYL FRET peptide cleavage, 3 h; 370,000 compounds, 0.62% hits;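 active = inhibition above a per-campaign cutoff equal to the mean of compounds falling between control-based bounds plus 3 SD, cut at about 20% in these data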;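 note: 0% = DMSO wells while the 100% control is not disclosed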
ADAM10 confirm – human ADAM10 inhibition, confirmation; shares compounds with ADAM10 inh; ADAM10 QFRET peptide cleavage, EDANS fluorescence; inhibition, % at 6.95 µM; 2,100 compounds, 1% hits;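 active = inhibition above about 20% chosen separately for each screening run, limit read from the data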;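 note: 0% = DMSO wells and 100% = marimastat wells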
ADAM17 ctr – counter-screen for ADAM10 exosite inhibitors: inhibitors of human ADAM17. shares compounds with ADAM10 inh. ADAM17 QFRET peptide cleavage, EDANS fluorescence. inhibition, % at 6.95 µM. 2,100 compounds, 0.5% hits. AID 743214;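 active = mean triplicate inhibition above the solvent-only control wells' mean plus 3 SD, cut at about 12% in these data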;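 note: 0% = DMSO wells and 100% = marimastat wells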
ADAM10 counter – ADAM10 inhibition, counter-screen for ADAM17 exosite hits | shares compounds with ADAM17 inh | recombinant ADAM10, EDANS/DABCYL FRET peptide cleavage, 3 h | inhibition, % at 6.95 µM | 2,900 compounds, 47% hits;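 active = mean inhibition over the triplicate runs exceeds the activity threshold set in the earlier primary screen, cut at about 20% in these data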;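 note: 0% = DMSO wells and 100% = marimastat wells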
ADAM17 confirm – human ADAM17 inhibition, confirmation; shares compounds with ADAM17 inh; recombinant ADAM17, EDANS/DABCYL QFRET peptide cleavage; inhibition, % at 6.95 µM; 2,900 compounds, 65% hits; AID 743257;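 active = mean inhibition across replicates above the hit cutoff set in the primary screen, cut at about 8.5% in these data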;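 note: 0% = DMSO wells and 100% = marimastat wells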
* = called active by the depositor. Most compounds without a hit are left out; they make up all but 2.9% or so of the library.

`COc1cccc(-n2c(-c3ccc4[nH]c(C)c(C)c4c3)n[nH]c2=S)c1` gave PLCb3 inh -18.6, proKLK7 act -0.1, PLC-gamma1 inh -13.1, ADAM17 inh 14.0*, ADAM10 inh 29.1*, ADAM10 confirm 5.6, ADAM17 ctr 3.1, ADAM10 counter -0.7 and ADAM17 confirm 5.6.
For O=C(CNC(=O)c1[nH]cnc1C(=O)NC(c1ccccc1)c1ccccc1)OCc1ccccc1 the results were PLCb3 inh 1.4, proKLK7 act -0.2, PLC-gamma1 inh 4.9, ADAM17 inh 11.0*, ADAM10 inh 21.1*, ADAM10 confirm 8.7, ADAM17 ctr 3.3, ADAM10 counter 28.9* and ADAM17 confirm 13.1*.
For CC(/C=C1\SC(=O)N(CC(=O)Nc2cccc(O)c2)C1=O)=C\c1ccccc1 the results were PLCb3 inh -2.4, proKLK7 act -1.0, PLC-gamma1 inh -1.3, ADAM17 inh 13.0*, ADAM10 inh 28.6*, ADAM10 confirm 11.6, ADAM17 ctr 4.3, ADAM10 counter 23.5* and ADAM17 confirm 14.6*.
Screening Cc1ccccc1NC(=O)N(C)[C@H]1C[C@H]2c3[nH]c4c(-c5ccc6c(c5)OCO6)cccc4c3CCN2C(=O)[C@H]1[C@H](C)O returned PLCb3 inh -14.5, proKLK7 act 0.9, PLC-gamma1 inh -12.9, ADAM17 inh -3.5 and ADAM10 inh -19.4.
For COc1cc(/C=N/O)cc(Br)c1OCc1ccc(Cl)cc1 the results were PLCb3 inh -4.3, proKLK7 act -0.2, PLC-gamma1 inh -0.1, ADAM17 inh 8.9*, ADAM10 inh 21.4*, ADAM10 confirm 13.2, ADAM17 ctr 3.1, ADAM10 counter 21.0* and ADAM17 confirm 10.7*.
For C[C@H]1[C@@H]2C[C@@]3(O[C@H](c4ccc(C(F)(F)F)cc4)N=C3C[C@@H]1c1ccccc1)N(Cc1ccncc1)C2=O the results were PLCb3 inh 3.5, proKLK7 act -0.1, PLC-gamma1 inh 0.4, ADAM17 inh -2.8 and ADAM10 inh -7.1.
For CN(c1ccc(NC(=O)CCc2cn(Cc3ccc(Br)cc3)c3ccccc23)cc1)c1ccccn1 the results were PLCb3 inh -70.8, proKLK7 act -4.1, PLC-gamma1 inh -51.3, ADAM17 inh -1.6 and ADAM10 inh -14.8.
Screening CC1(C)Cc2c(sc(NC(=O)COc3cccc4ccccc34)c2C#N)C(C)(C)N1 returned PLCb3 inh -9.3, proKLK7 act -0.5, PLC-gamma1 inh 7.8, ADAM17 inh 3.6 and ADAM10 inh 11.4.
COC(=O)Nc1ccc(S(=O)(=O)N2CCC(Cc3ccccc3)CC2)cc1 was read as PLCb3 inh -4.1, proKLK7 act -0.1, PLC-gamma1 inh -2.8, ADAM17 inh 11.4*, ADAM10 inh 20.1*, ADAM10 confirm 7.4, ADAM17 ctr 2.7, ADAM10 counter 34.6* and ADAM17 confirm 14.5*.
C=CC[C@@H](CC(=O)N(CCO)Cc1ccccc1)C(=O)N[C@H](COC(=O)[C@@H](CC=C)Cc1ccc(F)cc1)c1ccccc1 was read as PLCb3 inh -1.5, proKLK7 act 0.4, PLC-gamma1 inh 6.4, ADAM17 inh 15.3*, ADAM10 inh 34.4*, ADAM10 confirm 9.2, ADAM17 ctr 4.3, ADAM10 counter 33.3* and ADAM17 confirm 17.0*.
`COC(=O)c1cc2c(c3c4cc(OC)ccc4n(S(=O)(=O)c4ccc(OC)cc4)c13)C(=O)N(C1CCCCC1)C2` gave PLCb3 inh -16.6, proKLK7 act -0.1, PLC-gamma1 inh -9.9, ADAM17 inh -2.4 and ADAM10 inh -3.5.
C[C@H]1CN([C@@H](C)CO)C(=O)CCCn2nncc2CO[C@@H]1CN(C)Cc1ccncc1 was read as PLCb3 inh 3.7, proKLK7 act -0.3, PLC-gamma1 inh 0.7, ADAM17 inh 0.4 and ADAM10 inh -1.4.
Screening C=CC[C@H](CC(=O)N(CCO)Cc1ccccc1)C(=O)N[C@@H](COC(=O)[C@@H](CC=C)Cc1ccc(F)cc1)Cc1c[nH]c2ccccc12 returned PLCb3 inh 2.9, proKLK7 act 0.7, PLC-gamma1 inh 0.1, ADAM17 inh 13.5*, ADAM10 inh 37.2*, ADAM10 confirm 6.8, ADAM17 ctr 2.5, ADAM10 counter 45.3* and ADAM17 confirm 25.1*.
Screening Cc1ccccc1N=C1SC(CC(=O)Nc2ccc3ccccc3c2)C(=O)N1Cc1ccccn1 (stereo not drawn) returned PLCb3 inh 7.5, proKLK7 act -0.8, PLC-gamma1 inh 6.2, ADAM17 inh 15.0*, ADAM10 inh 39.1*, ADAM10 confirm 11.2, ADAM17 ctr 3.4, ADAM10 counter 37.2* and ADAM17 confirm 21.7*.
COC(=O)CN1C(c2cccc(Cl)c2)=Nc2ccc(Cl)cc2C1c1ccccc1 (stereo not drawn) was read as PLCb3 inh -14.6, proKLK7 act 1.1, PLC-gamma1 inh -7.5, ADAM17 inh 16.2*, ADAM10 inh 21.2*, ADAM10 confirm 5.5, ADAM17 ctr 1.9, ADAM10 counter 11.4 and ADAM17 confirm 8.8*.
Screening COc1cc2c(cc1OC)C(c1ccccc1[N+](=O)[O-])=NCC2 returned PLCb3 inh 1.2, proKLK7 act 0.7, PLC-gamma1 inh 5.0, ADAM17 inh 1.4 and ADAM10 inh -1.6.
Cc1ccc(S(=O)(=O)N(CCC(=O)NCc2ccccc2F)c2ccccc2)cc1 was read as PLCb3 inh 2.9, proKLK7 act 0.6, PLC-gamma1 inh 7.2, ADAM17 inh 0.3 and ADAM10 inh -0.4.
For COc1ccc(OC(F)(F)F)cc1CC1(C)C(=O)Nc2ccc(S(=O)(=O)NC3CCCCC3)cc21 (stereo not drawn) the results were PLCb3 inh 7.2, proKLK7 act 0.0, PLC-gamma1 inh 0.3, ADAM17 inh 10.2*, ADAM10 inh 22.9*, ADAM10 confirm 0.0, ADAM17 ctr 0.7, ADAM10 counter 40.2* and ADAM17 confirm 18.4*.
For CCc1ccc(NC(=O)C2CCN(S(=O)(=O)c3ccc4c(c3)NC(=O)C(C)S4)CC2)cc1 (stereo not drawn) the results were PLCb3 inh -1.6, proKLK7 act 0.3, PLC-gamma1 inh 6.7, ADAM17 inh 13.6*, ADAM10 inh 25.6*, ADAM10 confirm 1.1, ADAM17 ctr -0.1, ADAM10 counter 21.4* and ADAM17 confirm 11.2*.
